Results reported in PubChem BioAssay (Tox21).
Results filed as inconclusive are left out. Active and inactive are the calls of the source. The call rests on the fitted dose curve; in most records, active means well fitted curve in the direction sought with a large enough effect in the repeat runs; inconclusive means weak or mixed curves; inactive means no such curve, though single readings can be large; an effect the other way counts as inactive or inconclusive.

Tests used:
[1] = A CellTox Green Cytotoxicity Assay to monitor cytotoxicity in HepG2 cells - 16 hour (AID 1224876); further: nearly all actives have a fitted effect of over 45% in size
In short: (§1)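 Read-out is fluorescence of a cyanine dye excluded from live cells that stains DNA of dead HepG2 cells, with signal proportional to cytotoxicity. Plates were read at 0, 8, 16, 24, 32 and 40 h after compound addition.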

[2] = qHTS RealTime-Glo MT Cell Viability Assay in HepG2 cells - 32 hour (AID 1224877); further: nearly all actives have a fitted effect of over 55% in size
In short: (§2)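 Cell number in HepG2 cultures estimated from NanoLuc luminescence generated by metabolic reduction of a prosubstrate by living cells. The homogeneous, nonlytic format allowed repeated reads at 0, 8, 16, 24, 32 and 40 h of compound exposure.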

[3] = A CellTox Green Cytotoxicity Assay to monitor cytotoxicity in HepG2 cells - 24 hour (AID 1224878); further: nearly all actives have a fitted effect of over 45% in size
In short: as §1

[4] = A CellTox Green Cytotoxicity Assay to monitor cytotoxicity in HepG2 cells - 40 hour (AID 1224879); further: nearly all actives have a fitted effect of over 40% in size
In short: as §1

[5] = qHTS RealTime-Glo MT Cell Viability Assay in HEK293 cells - 0 hour (AID 1224880); further: top concentration of the series differs between compounds; nearly all actives have a fitted effect of over 45% in size
In short: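 Cells were seeded together with NanoLuc luciferase and a prosubstrate that viable cells reduce to a luciferase substrate. After a 5 h incubation at 37 C/5% CO2, compounds were added and luminescence was measured repeatedly during 40 h of treatment.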

[6] = A CellTox Green Cytotoxicity Assay to monitor cytotoxicity in HEK293 cells - 32 hour (AID 1224881); further: nearly all actives have a fitted effect of over 40% in size
In short: (§3)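 Nonlytic real-time cytotoxicity: HEK293 + CellTox Green reagent plated, 5 h preincubation, pintool compound addition (23 nL in DMSO), 37 C for 40 h, fluorescence measured at successive time points.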

[7] = A CellTox Green Cytotoxicity Assay to monitor cytotoxicity in HepG2 cells - 0 hour (AID 1224882); further: nearly all actives have a fitted effect of over 35% in size
In short: as §1

[8] = A CellTox Green Cytotoxicity Assay to monitor cytotoxicity in HepG2 cells - 32 hour (AID 1224883); further: nearly all actives have a fitted effect of over 50% in size
In short: as §1

[9] = A CellTox Green Cytotoxicity Assay to monitor cytotoxicity in HEK293 cells - 8 hour (AID 1224884); further: nearly all actives have a fitted effect of over 35% in size
In short: as §3

[10] = qHTS RealTime-Glo MT Cell Viability Assay in HepG2 cells - 16 hour (AID 1224885); further: nearly all actives have a fitted effect of over 50% in size
In short: as §2

Measured: Potency

CCCSSCCC
inactive: [1] | [2] | [3] | [4] | [5] | [6] | [7] | [8] | [9] | [10]

O=C1CCCCO1
inactive: [1] | [2] | [3] | [4] | [5] | [6] | [7] | [8] | [9] | [10]

CCCCCCCCCOC(=O)c1ccccc1C(=O)OCCCCCCCCC
inactive: [1] | [2] | [3] | [4] | [5] | [6] | [7] | [8] | [9] | [10]

CC(O)COC(C)(C)C (stereo not given)
inactive: [1] | [2] | [3] | [4] | [5] | [6] | [7] | [8] | [9] | [10]

CC1CC(=O)CC(C)(C)C1 (stereo not given)
inactive: [1] | [2] | [3] | [4] | [5] | [6] | [7] | [8] | [9] | [10]

CC1OCCC1=O (stereo not given)
inactive: [1] | [2] | [3] | [4] | [5] | [6] | [7] | [8] | [9] | [10]

O=C(O)CNC(=O)CNC(=O)CNC(=O)CSC(=O)c1ccccc1
inactive: [1] | [2] | [3] | [4] | [5] | [6] | [7] | [8] | [9] | [10]

Cc1ccc(C)c([N+](=O)[O-])c1
inactive: [1] | [2] | [3] | [4] | [5] | [6] | [7] | [8] | [9] | [10]

C=CC(=O)CCCCC
inactive: [1] | [2] | [3] | [4] | [5] | [6] | [7] | [8] | [9] | [10]

CC1=C(C(=O)O)N2C(=O)[C@@H](NC(=O)[C@H](N)C3=CCC=CC3)[C@H]2SC1
inactive: [1] | [2] | [3] | [4] | [5] | [6] | [7] | [8] | [9] | [10]

CCCCOC(=O)[C@H](C)O
inactive: [1] | [2] | [3] | [4] | [5] | [6] | [7] | [8] | [9] | [10]

CCCCOCC(C)O (stereo not given)
inactive: [1] | [2] | [3] | [4] | [5] | [6] | [7] | [8] | [9] | [10]

CC(C)CCOC(=O)c1ccccc1
inactive: [1] | [2] | [3] | [4] | [5] | [6] | [7] | [8] | [9] | [10]

CCC[C@@H]1C[C@@H](C(=O)N[C@@H]([C@H]2O[C@H](SC)[C@H](O)[C@@H](O)[C@H]2O)[C@@H](C)O)N(C)C1
inactive: [1] | [2] | [3] | [4] | [5] | [6] | [7] | [8] | [9] | [10]

CC(C)=CCC[C@@](C)(O)[C@H]1CC=C(C)CC1
inactive: [1] | [2] | [3] | [4] | [5] | [6] | [7] | [8] | [9] | [10]

[O-][n+]1cccc(/C(Cl)=N/OC[C@@H](O)CN2CCCCC2)c1
inactive: [1] | [2] | [3] | [4] | [5] | [6] | [7] | [8] | [9] | [10]

C/C(CC(C)C)=N\O
inactive: [1] | [2] | [3] | [4] | [5] | [6] | [7] | [8] | [9] | [10]

Cc1c(Cl)cccc1Cl
inactive: [1] | [2] | [3] | [4] | [5] | [6] | [7] | [8] | [9] | [10]

CNCCS(=O)(=O)O
inactive: [1] | [2] | [3] | [4] | [5] | [6] | [7] | [8] | [9] | [10]

CCCC(=O)Nc1ccc(OCC(O)CNC(C)C)c(C(C)=O)c1 (stereo not given)
inactive: [1] | [2] | [3] | [4] | [5] | [6] | [7] | [8] | [9] | [10]

Cc1ccnc(N)c1
inactive: [1] | [2] | [3] | [4] | [5] | [6] | [7] | [8] | [9] | [10]

O=C(CN1CCNCC1)NC1CCCCC1
inactive: [1] | [2] | [3] | [4] | [5] | [6] | [7] | [8] | [9] | [10]

CC(=O)C(C)O (stereo not given)
inactive: [1] | [2] | [3] | [4] | [5] | [6] | [7] | [8] | [9] | [10]

CCC(C)OC(C)CC (stereo not given)
inactive: [1] | [2] | [3] | [4] | [5] | [6] | [7] | [8] | [9] | [10]

O=C(Cl)c1ccccc1[N+](=O)[O-]
inactive: [1] | [2] | [3] | [4] | [5] | [6] | [7] | [8] | [9] | [10]
